Results: PubChem BioAssay (Tox21)
Several values for one entry are separate records, joined by “and”; a condition that tells them apart may be missing. Identical values can stand only once. Results filed as inconclusive are left out. Some structures have more than one record in an assay (separate samples or runs), and their calls can disagree. Activity calls are given as the source filed them. Unless noted, the call rests on the fitted dose curve; in most records, active means well fitted curve in the direction sought with a large enough effect in the repeat runs; inconclusive means weak or mixed curves; inactive means no such curve, though single readings can be large; an effect the other way counts as inactive or inconclusive.

How the values were obtained:
[1] = target: Progesterone receptor (Homo sapiens) (UniProt P06401); test: qHTS assay to identify small molecule agonists of the progesterone receptor (PR) signaling pathway (AID 1346784; calls by dose curve; further: nearly all actives have a fitted effect of over 30% in size)
Sequence of Progesterone receptor (Homo sapiens) (P06401 whole entry, looked up): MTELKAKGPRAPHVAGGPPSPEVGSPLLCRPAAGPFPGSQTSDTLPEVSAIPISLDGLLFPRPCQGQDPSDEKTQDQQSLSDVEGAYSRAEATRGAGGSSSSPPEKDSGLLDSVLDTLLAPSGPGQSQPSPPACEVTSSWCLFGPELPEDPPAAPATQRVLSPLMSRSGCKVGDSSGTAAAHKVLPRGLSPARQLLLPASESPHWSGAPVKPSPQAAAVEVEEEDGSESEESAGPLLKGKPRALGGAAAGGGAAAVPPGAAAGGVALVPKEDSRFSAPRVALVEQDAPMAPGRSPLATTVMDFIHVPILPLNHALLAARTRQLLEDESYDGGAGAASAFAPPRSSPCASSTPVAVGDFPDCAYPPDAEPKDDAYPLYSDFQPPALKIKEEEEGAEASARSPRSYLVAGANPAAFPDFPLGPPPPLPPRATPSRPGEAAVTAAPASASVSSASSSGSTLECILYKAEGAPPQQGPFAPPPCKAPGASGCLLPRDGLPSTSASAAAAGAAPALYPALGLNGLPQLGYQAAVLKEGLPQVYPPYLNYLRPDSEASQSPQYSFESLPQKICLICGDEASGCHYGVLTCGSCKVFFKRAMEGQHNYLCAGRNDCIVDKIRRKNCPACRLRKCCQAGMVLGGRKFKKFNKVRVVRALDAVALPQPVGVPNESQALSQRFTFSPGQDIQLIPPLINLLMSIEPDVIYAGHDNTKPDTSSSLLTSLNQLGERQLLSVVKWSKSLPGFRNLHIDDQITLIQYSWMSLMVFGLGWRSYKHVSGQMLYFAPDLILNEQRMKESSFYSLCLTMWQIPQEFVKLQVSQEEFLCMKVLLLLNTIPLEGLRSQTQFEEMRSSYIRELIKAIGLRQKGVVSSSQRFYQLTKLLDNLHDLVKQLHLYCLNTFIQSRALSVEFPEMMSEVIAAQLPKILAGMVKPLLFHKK
How it was run: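 The screen uses PR-UAS-bla HEK 293T cells in charcoal-stripped serum (2%). Compounds are applied for 16 hr at 37C after a 6 hr pre-incubation, and reporter activity is detected with a FRET beta-lactamase substrate after 2 hr at room temperature.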

[2] = target: Progesterone receptor (Homo sapiens) (UniProt P06401); test: qHTS assay to identify small molecule antagonists of the progesterone receptor (PR) signaling pathway (AID 1346795; active means well fitted inhibition curve with a large enough effect in the signal ratio in the repeat runs, not every such curve was filed as active; the % refers to the signal ratio; further: potency means the concentration at half of the fitted maximal effect)
How it was run: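 After 6 hr plating at 37C in 2% stripped-serum medium, PR-UAS-bla HEK293T cells got compounds, then 1 nM R5020. Sixteen hours later, LiveBLAzer substrate was applied for 2 hr at room temperature and fluorescence was recorded.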

[3] = qHTS assay to identify small molecule antagonists of the progesterone receptor (PR) signaling pathway - cell viability counter screen (AID 1346798); further: nearly all actives have a fitted effect of over 50% in size; further: potency means the concentration at half of the fitted maximal effect
How it was run: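 Viability was determined by ATP-based luminescence (CellTiter-Glo) in PR-UAS-bla HEK293T cells cultured in 2% charcoal-stripped serum and incubated 16 hr with compounds under R5020 stimulation.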

[4] = qHTS assay to identify small molecule agonists of the progesterone receptor (PR) signaling pathway - cell viability counter screen (AID 1346799; calls by dose curve; further: nearly all actives have a fitted effect of over 45% in size; further: potency means the concentration at half of the fitted maximal effect)
How it was run: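 Viability was scored by ATP luminescence (CellTiter-Glo, 30 min, room temperature) in the same wells used for the reporter readout, after 16 hr compound exposure of PR-UAS-bla HEK293T cells.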

[5] = qHTS assay to identify small molecule antagonists of the TGF-beta/Smad signaling pathway - cell viability counter screen (AID 1346824); further: nearly all actives have a fitted effect of over 50% in size
How it was run: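 SBE-bla HEK 293T cells, incubated overnight, then compound plus 0.25 ng/mL TGF-beta1 (stock added) for 5 hr at 37 C. Viability was read in the same wells by CellTiter-Glo luminescence after 30 min at room temperature.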

[6] = qHTS assay to identify small molecule agonists of the TGF-beta/Smad signaling pathway - cell viability counter screen (AID 1346829); further: top concentration of the series differs between compounds; nearly all actives have a fitted effect of over 45% in size
How it was run: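 HEK 293T SBE-bla line, 5 hr compound exposure at 37 C, multiplexed CellTiter-Glo viability read by luminescence.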

[7] = qHTS assay to identify small molecule agonists of the TGF-beta/Smad signaling pathway (AID 1346859; active means well fitted activation curve with a large enough effect in the signal ratio in the repeat runs, not every such curve was filed as active; the % refers to the signal ratio; further: series mostly up to about 77 µM)
How it was run: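 Dual-wavelength fluorescence (460/530 nm emission) quantified beta-lactamase expression under the Smad binding element in HEK 293T cells following 5 hr compound treatment at 37 C.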

[8] = target: Thyrotropin-releasing hormone receptor (Homo sapiens) (UniProt P34981); test: qHTS assay to identify small molecule antagonists of the thyrotropin-releasing hormone receptor (TRHR) signaling pathway (AID 1346877; active means well fitted inhibition curve with a large enough effect in the repeat runs, not every such curve was filed as active; further: series mostly up to about 51 µM)
Sequence of Thyrotropin-releasing hormone receptor (Homo sapiens) (P34981 whole entry, looked up): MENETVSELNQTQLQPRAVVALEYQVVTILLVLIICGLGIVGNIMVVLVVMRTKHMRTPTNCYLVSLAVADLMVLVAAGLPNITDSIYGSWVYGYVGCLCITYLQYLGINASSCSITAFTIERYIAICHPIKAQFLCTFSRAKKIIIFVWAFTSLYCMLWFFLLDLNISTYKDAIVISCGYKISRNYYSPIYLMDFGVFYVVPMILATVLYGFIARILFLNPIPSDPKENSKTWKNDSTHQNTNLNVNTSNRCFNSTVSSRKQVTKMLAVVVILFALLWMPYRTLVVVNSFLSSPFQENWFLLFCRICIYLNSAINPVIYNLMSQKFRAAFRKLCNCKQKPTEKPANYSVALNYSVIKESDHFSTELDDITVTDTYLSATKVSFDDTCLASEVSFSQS
How it was run: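 Antagonism is measured as suppression of the calcium response to 1 nM TRH in TRHR-HEK293 cells that have been dye-loaded for 2 h at 37 °C after overnight plating. Each compound is tested at 15 concentrations in triplicate.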

[9] = target: Thyrotropin-releasing hormone receptor (Homo sapiens) (UniProt P34981); test: qHTS assay to identify small molecule agonists of the thyrotropin-releasing hormone receptor (TRHR) signaling pathway (AID 1346891; calls by dose curve;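 further: HEK293 cells expressing TRHR with calcium dye readout; series mostly up to about 58 µM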)
How it was run: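 Kinetic fluorescence (3 min, 1 s intervals) reported intracellular calcium after compound transfer onto TRHR-Hek293 cells pre-loaded with dye for 2 h at 37 °C.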

[10] = Human pregnane X receptor (PXR) small molecule agonists, qHTS cell viability counter screen (AID 1346977); further: nearly all actives have a fitted effect of over 50% in size; further: potency means the concentration at half of the fitted maximal effect
How it was run: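 HepG2 cells stably carrying the PXR-Luc reporter are cultured with 5% charcoal-stripped FBS and treated with compounds for 24hr. CellTiter-Fluor is added at 23hr and fluorescence is read after 1hr.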

[11] = Caspase-3/7 induction in HepG2 cells by small molecules, qHTS assay (AID 1346978); further: nearly all actives have a fitted effect of over 15% in size
How it was run: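 Wild-type HepG2 cells, 2,000/well, settled 5 hr at 37 C and 5% CO2, then compound-treated for 17 hr; caspase-3/7 activity read by luminescent Caspase-Glo 3/7 after 30 min at room temperature.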

[12] = Caspase-3/7 induction in CHO-K1 cells by small molecules, qHTS cell viability counter screen (AID 1346979); further: nearly all actives have a fitted effect of over 35% in size; further: potency means the concentration at half of the fitted maximal effect
How it was run: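 Seeding: 1,500 CHO-K1 cells/well. Rest: 5hr, 37C. Treatment: compounds in DMSO, 16hr. Read: CellTiter-Fluor, 1hr, fluorescence.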

[13] = Caspase-3/7 induction in CHO-K1 cells by small molecules, qHTS assay (AID 1346980); further: nearly all actives have a fitted effect of over 15% in size
How it was run: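 Wild-type CHO-K1 cells exposed to compounds for 17hr at 37 C, 5% CO2. Caspase-3/7 activity then measured by Caspase-Glo 3/7 luminescence after 30min at room temperature.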

[14] = Caspase-3/7 induction in HepG2 cells by small molecules, qHTS cell viability counter screen (AID 1346981); further: nearly all actives have a fitted effect of over 30% in size; further: potency means the concentration at half of the fitted maximal effect
How it was run: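 Cell viability is measured as a cytotoxicity counter screen alongside the Caspase-Glo 3/7 readout in identical wells. Wild-type HepG2 cells are treated with test compounds for 16 hr at 37 C before CellTiter-Fluor addition and a 1-hr incubation.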

[15] = target: Nuclear receptor subfamily 1 group I member 2 (Homo sapiens) (UniProt O75469); test: Human pregnane X receptor (PXR) small molecule agonists, qHTS assay (AID 1346982); further: nearly all actives have a fitted effect of over 35% in size; further: potency means the concentration at half of the fitted maximal effect
Sequence of Nuclear receptor subfamily 1 group I member 2 (Homo sapiens) (O75469 whole entry, looked up): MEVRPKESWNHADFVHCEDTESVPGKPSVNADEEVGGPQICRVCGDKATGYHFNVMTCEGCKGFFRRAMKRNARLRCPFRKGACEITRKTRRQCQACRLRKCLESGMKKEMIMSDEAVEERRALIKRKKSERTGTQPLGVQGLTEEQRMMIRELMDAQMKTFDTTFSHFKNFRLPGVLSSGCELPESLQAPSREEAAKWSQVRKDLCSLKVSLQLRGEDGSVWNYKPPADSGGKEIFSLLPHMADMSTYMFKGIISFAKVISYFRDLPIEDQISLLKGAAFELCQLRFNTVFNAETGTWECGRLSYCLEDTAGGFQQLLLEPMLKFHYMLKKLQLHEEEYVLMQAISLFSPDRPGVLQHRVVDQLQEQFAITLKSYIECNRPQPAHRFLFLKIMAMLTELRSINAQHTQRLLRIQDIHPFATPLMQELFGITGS
How it was run: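 Cells: HepG2 stably carrying PXR-Luc. Medium held 5% charcoal-stripped FBS. Compounds in DMSO added after 5 hr plating, incubated 24 hr, then luminescence quantified with ONE-Glo.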

[16] = target: Cytochrome P450 2D6 (Homo sapiens) (UniProt P10635); test: Cytochrome P450 Family 2 Subfamily D Member 6 (CYP2D6) small molecule antagonists: luciferase reporter qHTS assay (AID 1671196); further: nearly all actives have a fitted effect of over 50% in size; further: potency means the concentration at half of the fitted maximal effect
Sequence of Cytochrome P450 2D6 (Homo sapiens) (P10635 whole entry, looked up): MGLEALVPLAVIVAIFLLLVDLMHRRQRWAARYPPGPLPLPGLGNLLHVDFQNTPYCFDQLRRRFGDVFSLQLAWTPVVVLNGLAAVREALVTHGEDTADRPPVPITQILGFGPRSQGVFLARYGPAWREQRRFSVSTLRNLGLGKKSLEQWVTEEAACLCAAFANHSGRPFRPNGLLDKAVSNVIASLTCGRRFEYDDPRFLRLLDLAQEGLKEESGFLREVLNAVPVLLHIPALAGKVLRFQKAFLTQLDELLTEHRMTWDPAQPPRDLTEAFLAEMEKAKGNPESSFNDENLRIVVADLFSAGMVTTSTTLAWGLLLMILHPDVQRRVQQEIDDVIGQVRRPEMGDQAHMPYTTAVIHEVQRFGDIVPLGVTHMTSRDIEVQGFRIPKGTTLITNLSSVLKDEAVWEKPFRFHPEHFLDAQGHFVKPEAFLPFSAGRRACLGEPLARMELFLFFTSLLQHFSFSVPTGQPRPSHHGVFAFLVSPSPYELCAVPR
How it was run: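 Enzyme and proluciferin substrate were first combined with test chemical for 10 min at room temperature. Adding NADPH regeneration solution started a 1 h reaction, stopped with luciferin detection reagent and read by luminescence 20 min later.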

[17] = target: Nuclear receptor subfamily 1 group I member 2 (Rattus norvegicus) (UniProt Q9R1A7); test: Rat pregnane X receptor (rPXR) activation by small molecules, qHTS assay (AID 1346983); conditions: rPXR luciferase reporter cells, One-Glo luminescence, 24 h; max activation: stronger effect = higher value; further: nearly all actives have a fitted effect of over 20% in size
Sequence of Nuclear receptor subfamily 1 group I member 2 (Rattus norvegicus) (Q9R1A7 whole entry, looked up): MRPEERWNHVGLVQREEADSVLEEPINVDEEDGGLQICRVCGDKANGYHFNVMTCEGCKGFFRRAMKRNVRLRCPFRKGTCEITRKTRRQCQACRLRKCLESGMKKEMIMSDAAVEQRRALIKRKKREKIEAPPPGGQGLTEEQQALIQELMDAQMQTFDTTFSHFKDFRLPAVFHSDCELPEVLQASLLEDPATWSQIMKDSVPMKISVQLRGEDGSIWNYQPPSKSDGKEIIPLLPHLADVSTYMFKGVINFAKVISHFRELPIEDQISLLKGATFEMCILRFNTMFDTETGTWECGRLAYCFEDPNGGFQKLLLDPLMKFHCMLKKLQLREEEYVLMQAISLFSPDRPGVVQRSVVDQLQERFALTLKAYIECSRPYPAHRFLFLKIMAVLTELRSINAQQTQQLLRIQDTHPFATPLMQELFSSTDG
How it was run: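 Cell-based rPXR activation assay: rPXR cells, 2,000 per well, rested 5hr at 37 C, then exposed to compounds in DMSO for 24 hr at 37 C. Luciferase activity read by One-Glo luminescence after 30 min at room temperature.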

[18] = target: Nuclear receptor subfamily 1 group I member 2 (Homo sapiens) (UniProt O75469); test: CYP3A4 induction through human pregnane X receptor (PXR) by small molecules, qHTS assay (AID 1346984); further: nearly all actives have a fitted effect of over 40% in size
How it was run: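 Quantitative HTS in DPX-2 cells, i.e. HepG2 transfected with PXR response element and CYP3A4-promoter luciferase. Compounds in DMSO incubated 24hr at 37C; then P450-Glo CYP3A4 substrate, 3uM final, 3hr; One-Glo luminescence.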

[19] = target: Nuclear receptor subfamily 1 group I member 2 (Homo sapiens) (UniProt O75469); test: Human pregnane X receptor (PXR) activation by small molecules, qHTS assay (AID 1346985); further: nearly all actives have a fitted effect of over 40% in size
How it was run: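 DPX-2 cells (HepG2 co-transfected with a PXR response element and a CYP3A4-promoter luciferase construct) were seeded at 2,000 per well, rested 5 hr at 37C, then exposed to DMSO-dissolved compounds for 24 hr. Activation was read as luciferase luminescence.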
On the % scale 0 is the no-effect control and ±100 the full control effect.

c1ccc2c(c1)[nH]c1ccccc12
active: Potency [2] 26.8 µM | Potency [15] 47.7 µM and 61.1 µM
inactive: Potency [1] | Potency [3] | Potency [4] | Potency [5] | Potency [6] | outcome [7] | Potency [8] | Potency [9] | Potency [10] | Potency [11] | Potency [12] | Potency [13] | Potency [14]

NCCS(=O)(=O)O
28.4 µM (active) and inactive: Potency [12]
inactive: Potency [1] | Potency [2] | Potency [3] | Potency [5] | Potency [6] | outcome [7] | Potency [8] | Potency [9] | Potency [10] | Potency [11] | Potency [13] | Potency [14]

C=CC(=O)OCCCC
inactive: Potency [1] | Potency [2] | Potency [3] | Potency [5] | Potency [6] | outcome [7] | Potency [8] | Potency [9] | Potency [10] | Potency [11] | Potency [12] | Potency [13] | Potency [14] | Potency [15]

CC(C)=CCO
inactive: Potency [1] | Potency [2] | Potency [3] | Potency [4] | Potency [5] | Potency [6] | outcome [7] | Potency [8] | Potency [9] | Potency [10] | Potency [11] | Potency [12] | Potency [13] | Potency [14] | Potency [16]

CN(C)CCCN1c2ccccc2Sc2ccc(Cl)cc21
inactive: Potency [1] | Potency [5] | Potency [6] | outcome [7] | Potency [8] | Potency [9]
active: Potency [2] 43.3 µM and 21.1 µM | Potency [3] 27.3 µM and 29.8 µM | Potency [10] 27.3 µM and 26.6 µM | Potency [12] 54.5 µM and 29.8 µM | Potency [14] 61.1 µM and 29.8 µM

OC[C@H]1O[C@@H]2O[C@H]3[C@H](O)[C@@H](O)[C@@H](O[C@H]4[C@H](O)[C@@H](O)[C@@H](O[C@H]5[C@H](O)[C@@H](O)[C@@H](O[C@H]6[C@H](O)[C@@H](O)[C@@H](O[C@H]7[C@H](O)[C@@H](O)[C@@H](O[C@H]1[C@H](O)[C@H]2O)O[C@@H]7CO)O[C@@H]6CO)O[C@@H]5CO)O[C@@H]4CO)O[C@@H]3CO
inactive: Potency [1] | Potency [3] | Potency [5] | Potency [6] | outcome [7] | Potency [8] | Potency [9] | Potency [10] | Potency [11] | Potency [12] | Potency [13] | Potency [14] | Potency [15] | max activation [17] -2.41% | Potency [18] | Potency [19] | Potency [16]
inactive and 22.9 µM (active): Potency [2]

CCc1cccc2c3c([nH]c12)C(CC)(CC(=O)O)OCC3 (stereo not drawn)
20 µM (active) and inactive: Potency [16]
inactive: Potency [1] | Potency [2] | Potency [3] | Potency [4] | Potency [5] | Potency [6] | outcome [7] | Potency [10] | Potency [11] | Potency [12] | Potency [13] | Potency [14] | Potency [15] | max activation [17] 1.85% | Potency [18] | Potency [19]

COC(=O)CC(=O)OC
inactive: Potency [1] | Potency [2] | Potency [3] | Potency [5] | Potency [6] | outcome [7] | Potency [8] | Potency [9] | Potency [10] | Potency [11] | Potency [12] | Potency [13] | Potency [14] | Potency [16]
56.7 µM (active) and inactive: Potency [15]

CCCOCCO
inactive: Potency [1] | Potency [2] | Potency [3] | Potency [5] | Potency [6] | outcome [7] | Potency [8] | Potency [9] | Potency [10] | Potency [11] | Potency [12] | Potency [13] | Potency [14]

CCC(=O)O[C@H]1[C@H](O[C@@H]2[C@@H](C)[C@H](O[C@H]3C[C@@](C)(OC)[C@@H](O)[C@H](C)O3)[C@@H](C)C(=O)O[C@H](CC)[C@@](C)(O)[C@H](O)[C@@H](C)C(=O)[C@H](C)C[C@@]2(C)O)O[C@H](C)C[C@@H]1N(C)C
36.1 µM (active) and inactive: Potency [10]
9.07 µM (active) and inactive: Potency [15]
inactive: Potency [1] | Potency [2] | Potency [5] | Potency [6] | outcome [7] | Potency [11] | Potency [12] | Potency [13] | Potency [14] | Potency [16]
14.4 µM (active) and inactive: Potency [4]

C=CCCCCCCCCCC
inactive: Potency [1] | Potency [2] | Potency [3] | Potency [5] | Potency [6] | outcome [7] | Potency [8] | Potency [9] | Potency [10] | Potency [11] | Potency [12] | Potency [13] | Potency [15] | Potency [16]

CN(C)C
inactive: Potency [1] | Potency [2] | Potency [3] | Potency [4] | Potency [5] | Potency [6] | outcome [7] | Potency [10] | Potency [11] | Potency [12] | Potency [13] | Potency [14] | Potency [15]

Nc1ccc2c(O)cc(S(=O)(=O)O)cc2c1
inactive: Potency [1] | Potency [5] | Potency [6] | outcome [7] | Potency [8] | Potency [9] | Potency [11] | Potency [13]
active: Potency [10] 28.2 µM and 21.7 µM | Potency [12] 48.6 µM and 19.3 µM | Potency [14] 27.3 µM and 21.7 µM | Potency [15] 30.7 µM
